What follows are compounds tested on T1, p38-gamma. Conditions: concentration: 1 μM, replicates: in singlicate; n = 1.
T1 construct: gene MAPK12
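Note: KINOMEscan kinase panel screen.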

In order of rising “%Inh” value:
1. CS(=O)(=O)CCNCc1nc(-c2ccc3ncnc(Nc4ccc(OCc5ccccc5)c(Cl)c4)c3c2)cs1.Cl [GW582764]  0%
2. Nc1nccc(-c2c(-c3ccc(F)cc3)ncn2C2CCN(Cc3ccccc3)CC2)n1 [SB-219980]  0%
3. Cc1ccc(NC(=O)Nc2ccccc2F)cc1-c1ccc(C(=O)Nc2ccncc2)cc1 [GSK1398477]  0%
4. CC(C)c1ccc(O)cc1Nc1ccnc2ccc(C(F)(F)F)cc12 [GW482059]  0%
5. COC(=O)c1cccc(NC(=O)NC2CCN(c3ccnc(Nc4ccc(F)cc4)n3)C2)c1 (stereo not drawn) [GSK1379725]  0%
6. Cc1ccccc1Cn1ccn2c(=O)cc(N3CCOCC3)nc12 [GSK2269905]  0%
7. O=C(Nc1n[nH]c2nc(-c3cccs3)c(Br)cc12)C1CC1 [SB-735297]  0%
8. Cc1c(Cn2c(C)c(C)n3c(=O)cc(N4CCOCC4)nc23)cccc1C(F)(F)F [GSK2328680]  0%
9. CCn1c(-c2c(N)noc2C)nc2cnccc21 [SB-737856]  0%
10. COc1ccc2cc(-c3nc(-c4ccccc4C(C)C)[nH]c3-c3ccncc3)ccc2c1 [SB-660566]  0%
11. CCc1ccc(-c2ccc3c(c2)-c2n[nH]cc2S(=O)(=O)N3C)cc1  0%
12. Cc1ccc(NC(=O)c2ccc(Cl)cc2)cc1-c1ccc(C(=O)Nc2ccncc2)cc1 [GSK1398467]  0%
13. Cc1c(Cn2c3ccccc3n3c(=O)cc(N4CCOCC4)nc23)cccc1C(F)(F)F [GSK2306394]  0%
14. c1ccc(-c2ccnc3[nH]ccc23)cc1 [SB-693578]  0%
15. CCn1c(-c2ccccc2)nc2cnccc21 [SB-733416]  0%
16. CCCCc1nn2ncccc2c1-c1ccnc(NC2CC2)n1 [GW684374]  0%
17. COC(=O)c1cccc(NC(=O)NC2CCN(c3ccnc(Nc4ccc(OC)cc4)n3)C2)c1 (stereo not drawn) [GSK1379746]  0%
18. CC[C@@H]1CO[C@H](C(=O)Nc2ccccc2)CN1c1cc(-c2ccc3c(N)n[nH]c3c2)nc(NC)n1 [GSK2376236]  0%
19. CNc1cc(-c2ccc3c(N)n[nH]c3c2)nc(N)n1 [GSK2224810]  0%
20. Fc1ccc(-c2nc3n(c2-c2ccncc2)CCS3)cc1 [GI98581]  0%
21. COc1cccc(CNC(=O)NC2CCN(c3ccnc(Nc4ccc(F)cc4)n3)C2)c1 (stereo not drawn) [GSK1379723]  0%
22. COc1ccc(CSc2nnc(-c3ccc4nccn4c3)o2)cc1C(F)(F)F  3%
23. CC(=O)c1c(C)c2cnc(Nc3ccc(N4CCNCC4)cn3)nc2n(C2CCCC2)c1=O  6%
24. NS(=O)(=O)c1cccc(N/C=C2\C(=O)Nc3ccc(S(=O)(=O)Cc4c(Cl)cccc4Cl)cc32)c1 [GSK398099]  7%
25. Cc1ccc(NC(=O)Nc2ccccc2)cc1-c1ccc(C(=O)Nc2ccncc2)cc1 [GSK1398471]  12%
26. Cc1cccc2c(-c3ccncn3)c(-c3ccc(F)cc3)nn12 [GW515532]  20%
27. COc1ccc(Nc2nccc(N3CCC(NC(=O)C(C)c4ccc(Cl)cc4)C3)n2)cc1 (stereo not drawn) [GSK1379735]  22%
28. CNc1nc(-c2ccc3c(N)n[nH]c3c2)cc(N2C[C@@H](C(=O)NC3CCCCC3)OC[C@H]2C)n1 [GSK2375584]  23%
29. Cc1nccc(-c2c(-c3ccc(F)cc3)ncn2CCCN2CCOCC2)n1.Cl [SB-282975]  26%
30. CNCc1ccc2nc(NC(=O)c3ccc(C(C)(C)C)cc3)cn2c1  26%
31. COc1cccc(NC(=O)Nc2ccc(C)c(-c3ccc(C(=O)Nc4ccncc4)cc3)c2)c1 [GSK1398474]  27%
32. O=c1cc(N2CCOCC2)nc2n(Cc3cccc(Cl)c3Cl)c3ccccc3n12 [GSK2299009]  30%
33. Fc1ccc(-c2nc[nH]c2-c2ccncc2)cc1 [SB-217360]  39%
34. CS(=O)(=O)Cc1ccc(Nc2nccc(-c3c(-c4cccc(NC(=O)C5CCCCC5)c4)nn4ncccc34)n2)cc1 [GSK350559]  43%
35. CC(C)c1cc(-c2ccc3c(N)n[nH]c3c2)nc(N)n1 [GSK2250882]  43%
36. Cc1cnc(N)c(/C=C/c2cncc(C(=O)NCCc3ccc(Cl)cc3Cl)c2)c1.Cl [GSK190937]  52%

— publication PMC5540273 (PLoS ONE, 2017)
